# Test results from PubChem BioAssay (NCATS).
# Inconclusive results are not listed. A call without a number means that no potency is given here. Calls of active or inactive are those of the source. Calls come from the whole dose curve; as a rule, active = well fitted curve in the direction sought with a large enough effect; inconclusive = small, poorly fitted or top-dose-only effect, or another doubt; inactive = no such curve, though single readings can be large; an effect the other way counts as inactive or inconclusive.
# Assays:
# [1] = molecular target: N-terminal Xaa-Pro-Lys N-methyltransferase 1 (Homo sapiens) (UniProt Q9BV86); test: qHTS Assay for Inhibitors of N-terminal methyltransferase 1 (NTMT1): LOPAC validation of the NTMT1 SAHH-coupled ThioGlo3 Assay (AID 1347143);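 note: SAH from peptide methylation measured as thiol fluorescence via SAHH coupling and ThioGlo3; nearly all actives have a fitted effect of over 70% in size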; note: potency is the fitted concentration of half-maximal effect
# Outline: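 Steps: dispense 125nM NTMT1; pin-transfer test compounds at several concentrations, with 1uM RCC1-6 peptide as control; incubate 1 min; start with reagent holding 100uM SAM, 10uM SAHH, 15uM ThioGlo3; read at 0 and 30 min.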
# [2] = qHTS of pediatric cancer cell lines to identify multiple opportunities for drug repurposing: Confirmatory screen for SK-N-MC cells (AID 1347111); settings: SK-N-MC cell viability;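 note: potency is the fitted concentration of half-maximal effect; cells exposed to compound for 48 h before the readout; nearly all actives have a fitted effect of over 70% in size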
# Outline: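 SK-N-MC cells at 500-1,000 cells/well in growth media were pre-incubated 5 h, then exposed to compounds at 11-point dilutions for 48 h at 37 degrees C, 5% CO2. Viability was read as CellTiter-Glo luminescence.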
# [3] = qHTS of pediatric cancer cell lines to identify multiple opportunities for drug repurposing: Confirmatory screen for BT-12 cells (AID 1347112); note: nearly all actives have a fitted effect of over 55% in size
# Outline: (§1)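 Viability after 48 h compound treatment at 37C, 500-1,000 cells/well, read as ATP luminescence with CellTiter-Glo. Primary screens used 11-point (MIPE, 0.78 nM-46 µM) or 8-point (NPC, 0.59 nM-46 µM) final concentrations; follow-up screens used 11-point dilutions.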
# [4] = qHTS of pediatric cancer cell lines to identify multiple opportunities for drug repurposing: Confirmatory screen for LAN-5 cells (AID 1347113); note: nearly all actives have a fitted effect of over 65% in size
# Outline: as §1
# [5] = qHTS of pediatric cancer cell lines to identify multiple opportunities for drug repurposing: Confirmatory screen for DAOY cells (AID 1347114); note: nearly all actives have a fitted effect of over 65% in size
# Outline: (§2)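 Viability measured as metabolically active cells via CellTiter-Glo luminescence following 48 hours of compound exposure, 11-point dilutions in confirmatory testing. 500-1,000 cells/well plated 5 hours before dosing; controls were DMSO and 2.3 µM bortezomib.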
# [6] = qHTS of pediatric cancer cell lines to identify multiple opportunities for drug repurposing: Confirmatory screen for NB-EBc1 cells (AID 1347115); note: nearly all actives have a fitted effect of over 45% in size
# Outline: as §1
# [7] = qHTS of pediatric cancer cell lines to identify multiple opportunities for drug repurposing: Confirmatory screen for SJ-GBM2 cells (AID 1347116); note: nearly all actives have a fitted effect of over 60% in size
# Outline: as §2
# [8] = qHTS of pediatric cancer cell lines to identify multiple opportunities for drug repurposing: Confirmatory screen for BT-37 cells (AID 1347117); note: nearly all actives have a fitted effect of over 55% in size
# Outline: as §1
# [9] = qHTS of pediatric cancer cell lines to identify multiple opportunities for drug repurposing: Confirmatory screen for TC32 cells (AID 1347118); settings: TC32 Ewing sarcoma cells viability qHTS; note: potency is the fitted concentration of half-maximal effect; nearly all actives have a fitted effect of over 65% in size
# Outline: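 Measured quantity: luminescence from CellTiter-Glo, reflecting metabolically active TC32 cells following 48 h of compound. Curves came straight from multi-point titrations, with 8 or 11 points in primary and 11 in confirmatory screening.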
# [10] = qHTS of pediatric cancer cell lines to identify multiple opportunities for drug repurposing: Confirmatory screen for Rh41 cells (AID 1347123);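 note: potency is the fitted concentration of half-maximal effect; 48 h compound exposure; nearly all actives have a fitted effect of over 60% in size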
# Outline: as §1
# [11] = qHTS of pediatric cancer cell lines to identify multiple opportunities for drug repurposing: Confirmatory screen for RD cells (AID 1347124);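 note: cells exposed to compound for 48 h before viability readout; nearly all actives have a fitted effect of over 65% in size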
# Outline: as §1
# [12] = qHTS of pediatric cancer cell lines to identify multiple opportunities for drug repurposing: Confirmatory screen for Rh18 cells (AID 1347125); note: nearly all actives have a fitted effect of over 55% in size
# Outline: as §1
# [13] = qHTS of pediatric cancer cell lines to identify multiple opportunities for drug repurposing: Confirmatory screen for Rh30 cells (AID 1347126); note: nearly all actives have a fitted effect of over 55% in size
# Outline: as §1
# [14] = qHTS of pediatric cancer cell lines to identify multiple opportunities for drug repurposing: Confirmatory screen for Saos-2 cells (AID 1347127); note: nearly all actives have a fitted effect of over 60% in size
# Outline: as §1
# [15] = qHTS of pediatric cancer cell lines to identify multiple opportunities for drug repurposing: Confirmatory screen for OHS-50 cells (AID 1347128)
# Outline: as §1
# [16] = qHTS of pediatric cancer cell lines to identify multiple opportunities for drug repurposing: Confirmatory screen for SK-N-SH cells (AID 1347129); note: nearly all actives have a fitted effect of over 60% in size
# Outline: as §1
# Furin (Homo sapiens) = Furin (Homo sapiens) (UniProt P09958); test: Furin counterscreen qHTS for Zika virus inhibitors (AID 1347149); note: nearly all actives have a fitted effect of over 70% in size; note: potency is the fitted concentration of half-maximal effect
# Outline: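 Counterscreen measures cleavage of 2 microM BOC-RVRR-AMC, below its ~15 microM Km, by 5 nM full-length human furin at pH 7.0 after a 15-min compound preincubation. Inhibition derives from the 15-min fluorescence increase at 37C.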
# Chain of N-terminal Xaa-Pro-Lys N-methyltransferase 1 (Homo sapiens) (Q9BV86 whole entry, looked up): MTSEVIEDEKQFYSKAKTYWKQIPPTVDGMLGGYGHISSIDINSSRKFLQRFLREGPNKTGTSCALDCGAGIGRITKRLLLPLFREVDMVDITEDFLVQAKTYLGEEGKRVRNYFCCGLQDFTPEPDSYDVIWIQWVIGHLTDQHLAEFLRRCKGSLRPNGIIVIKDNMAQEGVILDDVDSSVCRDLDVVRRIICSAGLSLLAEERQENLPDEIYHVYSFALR
# Chain of Furin (Homo sapiens) (P09958 whole entry, looked up): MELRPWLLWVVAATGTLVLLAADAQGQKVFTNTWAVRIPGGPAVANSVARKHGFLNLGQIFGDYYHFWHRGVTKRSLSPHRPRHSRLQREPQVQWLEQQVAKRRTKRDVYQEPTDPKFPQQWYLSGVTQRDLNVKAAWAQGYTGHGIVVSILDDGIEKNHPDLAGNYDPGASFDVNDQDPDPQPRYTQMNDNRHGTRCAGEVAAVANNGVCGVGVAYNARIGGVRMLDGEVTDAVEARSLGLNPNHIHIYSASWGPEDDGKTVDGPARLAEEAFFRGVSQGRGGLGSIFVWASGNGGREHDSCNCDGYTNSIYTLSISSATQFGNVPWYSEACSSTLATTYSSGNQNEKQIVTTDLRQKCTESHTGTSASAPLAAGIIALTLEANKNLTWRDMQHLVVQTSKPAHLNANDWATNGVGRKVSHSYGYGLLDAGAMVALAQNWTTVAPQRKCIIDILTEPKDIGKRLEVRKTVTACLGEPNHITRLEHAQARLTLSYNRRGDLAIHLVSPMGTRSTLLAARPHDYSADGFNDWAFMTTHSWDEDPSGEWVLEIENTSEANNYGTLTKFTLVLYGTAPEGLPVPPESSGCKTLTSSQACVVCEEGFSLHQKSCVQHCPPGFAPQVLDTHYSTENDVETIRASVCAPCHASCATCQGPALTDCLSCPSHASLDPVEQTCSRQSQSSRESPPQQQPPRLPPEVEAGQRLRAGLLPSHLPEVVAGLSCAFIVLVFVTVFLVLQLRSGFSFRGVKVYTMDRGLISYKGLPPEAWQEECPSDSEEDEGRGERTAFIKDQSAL
structure (smiles),measurement,setting,value
CN(C)CCOC(=O)COc1ccc(Cl)cc1,Potency,[1],56.2 µM (active)
C[C@]12CC[C@@H]3c4ccc(O)cc4C[C@@H](CCCCCCCCCS(=O)CCCC(F)(F)C(F)(F)F)[C@H]3[C@@H]1CC[C@@H]2O (stereo partly drawn),Potency,[2],2.61 µM (active)
same,Potency,[3],inactive
same,Potency,[4],inactive
same,Potency,[5],inactive
same,Potency,[6],inactive
same,Potency,[7],inactive
same,Potency,[8],inactive
same,Potency,[9],8.27 µM (active)
same,Potency,[10],8.27 µM (active)
same,Potency,[11],inactive
same,Potency,[12],inactive
same,Potency,[13],inactive
same,Potency,[14],inactive
same,Potency,[15],inactive
same,Potency,[16],inactive
same,Potency,[1],inactive
CCCNC(C)C(=O)Nc1ccccc1C (stereo not drawn),Potency,[1],inactive
C[C@]12CCC(=O)C=C1CC[C@@H]1[C@@H]2C(=O)C[C@@]2(C)[C@H]1CC[C@]2(O)C(=O)CO,Potency,[1],inactive
CCCOc1ccccc1-c1nc2n[nH]nc2c(=O)[nH]1,Potency,[1],inactive
CCn1ccnc1CC1COc2ccccc2O1 (stereo not drawn),Potency,[1],inactive
COC(=O)[C@H]1[C@H]2C[C@@H]3c4[nH]c5cc(OC)ccc5c4CCN3C[C@H]2C[C@@H](OC(=O)c2cc(OC)c(OC)c(OC)c2)[C@@H]1OC,Potency,Furin (Homo sapiens),27.1 µM (active)
CCOC(=O)c1cnc2c(cnn2CC)c1NN=C(C)C,Potency,Furin (Homo sapiens),inactive
